Active and inactive are the calls of the source. The calls were made as follows: active = hit-call score of the fitted dose curve at least 0.9, where 1 is the maximum; inactive = score below 0.9.
Tests used:
[1] = ATG_GLI_CIS: Attagene CIS-FACTORIAL HepG2 Assay for human Zinc Finger Protein GLI1 (AID 2282945); details: HepG2, Attagene cis-factorial reporter mRNA, GLI element; actives raise or lower the signal
How it was run: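 Bidirectional curve fits relative to DMSO, using reporter mRNA levels from RT-PCR plus capillary electrophoresis. Cells were HepG2 transiently carrying cis-regulated reporter constructs, harvested 24 h after dosing.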

[2] = ATG_GRE_CIS: Attagene CIS-FACTORIAL HepG2 Assay for human Glucocorticoid Response Elements (GRE) (AID 2282947); details: HepG2 GRE cis-reporter, Attagene multiplex mRNA; actives raise or lower the signal
How it was run: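 Reporter transcripts read by RT-PCR with capillary electrophoresis fluorescence after a 24 h chemical exposure of HepG2 cells transiently transfected with multiple cis-element reporter units. Gain or loss fitted against DMSO.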

[3] = ATG_ISRE_CIS: Attagene CIS-FACTORIAL HepG2 Assay for human Interferon Regulatory Factor 1 (IRF1) binding to an Interferon-Stimulated Response Element (ISRE) (AID 2282948); details: HepG2 ISRE cis-reporter (Attagene), mRNA transcription readout; actives raise or lower the signal
How it was run: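 Signal reflects induction or loss of ISRE-linked reporter mRNA in transiently transfected HepG2 cells after a 24 h treatment, detected by fluorescent RT-PCR fragments on capillary electrophoresis and normalised to DMSO.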

[4] = ATG_M_32_CIS: Attagene CIS-FACTORIAL HepG2 Assay for M32 Transcription Factor (Internal Marker) (AID 2282949); details: HepG2 Attagene cis-factorial M32 reporter, mRNA; actives raise or lower the signal;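 also: background control marker of the multiplexed CIS panel rather than a real target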
How it was run: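 HepG2 human liver cells transiently transfected with cis-promoter-driven multiple reporter transcription units, dosed 24 h. Reporter mRNA quantified by RT-PCR, FAM-labelled primer extension, HpaI digest and capillary electrophoresis; bidirectional fit versus DMSO baseline.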

[5] = ATG_M_06_CIS: Attagene CIS-FACTORIAL HepG2 Assay for M06 Transcription Factor (Internal Marker) (AID 2282950); details: HepG2 Attagene CIS-FACTORIAL M06 internal marker reporter; actives raise or lower the signal
How it was run: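 Internal background marker within multiplexed cis-reporter HepG2 system. Cells transiently transfected, dosed 24 h; reporter mRNA measured by RT-PCR, HpaI digestion and capillary electrophoresis. Bidirectional fit relative to DMSO.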

[6] = target: Hypoxia-inducible factor 1-alpha (Homo sapiens) (UniProt Q16665); test: ATG_HIF1a_CIS: Attagene CIS-FACTORIAL HepG2 Assay for human Hypoxia Inducible Factor 1 (HIF1A) (AID 2282951); details: HepG2 Attagene cis-factorial HIF1a reporter transcription; actives raise or lower the signal
Sequence of Hypoxia-inducible factor 1-alpha (Homo sapiens) (Q16665 whole entry, looked up): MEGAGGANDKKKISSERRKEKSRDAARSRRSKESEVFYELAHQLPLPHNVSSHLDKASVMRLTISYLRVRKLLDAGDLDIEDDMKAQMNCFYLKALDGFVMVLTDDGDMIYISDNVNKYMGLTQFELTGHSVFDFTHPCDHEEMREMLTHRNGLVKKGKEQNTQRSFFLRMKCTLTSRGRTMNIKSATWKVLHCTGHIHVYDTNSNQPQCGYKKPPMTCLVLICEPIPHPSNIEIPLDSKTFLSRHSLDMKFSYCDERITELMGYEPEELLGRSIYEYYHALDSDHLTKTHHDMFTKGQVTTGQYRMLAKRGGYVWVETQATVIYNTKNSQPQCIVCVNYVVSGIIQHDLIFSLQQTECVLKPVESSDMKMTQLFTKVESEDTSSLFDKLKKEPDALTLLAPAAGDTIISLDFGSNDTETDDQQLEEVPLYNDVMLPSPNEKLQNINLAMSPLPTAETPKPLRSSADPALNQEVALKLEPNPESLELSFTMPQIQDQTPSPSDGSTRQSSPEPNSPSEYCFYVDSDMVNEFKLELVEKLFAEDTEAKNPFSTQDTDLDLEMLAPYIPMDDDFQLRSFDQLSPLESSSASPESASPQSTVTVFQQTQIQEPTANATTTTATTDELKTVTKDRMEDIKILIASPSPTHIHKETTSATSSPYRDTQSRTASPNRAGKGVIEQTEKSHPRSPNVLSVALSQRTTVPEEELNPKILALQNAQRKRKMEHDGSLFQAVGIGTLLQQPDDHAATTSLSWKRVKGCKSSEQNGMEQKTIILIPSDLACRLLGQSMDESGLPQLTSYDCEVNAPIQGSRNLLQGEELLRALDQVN
How it was run: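 After 24 h chemical exposure of reporter-transfected HepG2 cells, reporter cDNA was PCR-amplified, labelled by 6-FAM primer extension (2 min 95 C, 20 s 68 C, 10 min 72 C), HpaI-cut (2 h, 37 C) and analysed by CE.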

[7] = target: Hepatocyte nuclear factor 6 (Homo sapiens) (UniProt Q9UBC0); test: ATG_HNF6_CIS: Attagene CIS-FACTORIAL HepG2 Assay for human Hepatocyte Nuclear Factor 6 (HNF6) (AID 2282952); details: HepG2 Attagene cis-factorial HNF6 reporter transcription; actives raise or lower the signal
Sequence of Hepatocyte nuclear factor 6 (Homo sapiens) (Q9UBC0 whole entry, looked up): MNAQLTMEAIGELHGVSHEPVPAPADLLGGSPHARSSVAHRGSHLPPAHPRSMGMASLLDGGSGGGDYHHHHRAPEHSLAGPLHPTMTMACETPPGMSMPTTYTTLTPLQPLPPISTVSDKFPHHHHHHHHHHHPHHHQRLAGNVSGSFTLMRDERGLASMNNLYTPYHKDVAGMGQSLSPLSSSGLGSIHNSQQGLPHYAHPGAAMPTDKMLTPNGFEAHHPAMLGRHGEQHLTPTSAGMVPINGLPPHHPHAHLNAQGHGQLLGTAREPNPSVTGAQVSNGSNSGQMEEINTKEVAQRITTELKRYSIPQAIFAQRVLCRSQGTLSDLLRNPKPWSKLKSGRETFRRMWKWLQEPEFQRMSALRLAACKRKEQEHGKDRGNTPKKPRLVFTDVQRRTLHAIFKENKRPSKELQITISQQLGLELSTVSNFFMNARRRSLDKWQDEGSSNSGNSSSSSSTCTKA
How it was run: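 Activity values derive from bidirectional fitting against DMSO of reporter mRNA levels, measured by capillary electrophoresis of labelled RT-PCR products from HepG2 cells exposed 24 h.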

[8] = target: Heat shock factor protein 1 (Homo sapiens) (UniProt Q00613); test: ATG_HSE_CIS: Attagene CIS-FACTORIAL HepG2 Assay for human Heat Shock Transcription Factor 1 (HSE) (AID 2282953); details: HepG2 HSE cis-reporter, Attagene RNA transcription; actives raise or lower the signal
Sequence of Heat shock factor protein 1 (Homo sapiens) (Q00613 whole entry, looked up): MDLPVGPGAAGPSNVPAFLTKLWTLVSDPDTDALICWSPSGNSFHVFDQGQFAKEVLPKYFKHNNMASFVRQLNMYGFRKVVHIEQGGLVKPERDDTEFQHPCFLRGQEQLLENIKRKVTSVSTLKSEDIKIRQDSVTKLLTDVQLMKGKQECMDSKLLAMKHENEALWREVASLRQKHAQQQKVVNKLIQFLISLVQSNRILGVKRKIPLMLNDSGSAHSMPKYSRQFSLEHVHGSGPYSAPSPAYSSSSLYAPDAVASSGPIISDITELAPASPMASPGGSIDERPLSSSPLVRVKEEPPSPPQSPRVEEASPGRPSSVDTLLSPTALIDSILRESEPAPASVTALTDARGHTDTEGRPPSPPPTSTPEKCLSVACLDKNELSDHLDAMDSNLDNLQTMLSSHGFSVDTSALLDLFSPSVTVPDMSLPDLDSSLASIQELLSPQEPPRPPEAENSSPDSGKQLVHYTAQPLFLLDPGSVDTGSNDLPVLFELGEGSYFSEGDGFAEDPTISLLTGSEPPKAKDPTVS
How it was run: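 HepG2 cells transfected with cis-promoter reporter units sensing endogenous transcription factor activity; reporter mRNA quantified 24 h post-dose by RT-PCR and capillary electrophoresis of 6-FAM-labelled products. Bidirectional fitting against DMSO.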

[9] = ATG_MRE_CIS: Attagene CIS-FACTORIAL HepG2 Assay for human Metal Responsive Element (MRE) (AID 2282954); details: HepG2 MRE cis-reporter transcription, Attagene multiplex; actives raise or lower the signal
How it was run: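 Endogenous MRE-dependent transcription read as reporter mRNA in transiently transfected human HepG2 cells at 24 h. RNA reverse-transcribed, PCR-amplified, labelled and resolved by capillary electrophoresis; gain or loss relative to DMSO.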

[10] = ATG_PBREM_CIS: Attagene CIS-FACTORIAL HepG2 Assay for human Phenobarbital-responsive Enhancer Module (PBREM) (AID 2282955); details: HepG2 PBREM cis-reporter, Attagene multiplexed transcription; actives raise or lower the signal
How it was run: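 Measures endogenous factor action on a phenobarbital-responsive enhancer module. HepG2 transiently carrying cis reporters, 24 h treatment, mRNA read-out by RT-PCR plus capillary electrophoresis.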

[11] = target: Paired box protein Pax-6 (Homo sapiens) (UniProt P26367); test: ATG_Pax6_CIS: Attagene CIS-FACTORIAL HepG2 Assay for human Paired Box 6 (PAX6) (AID 2282956); details: HepG2 CIS-FACTORIAL PAX6 reporter transcription, RNA readout; actives raise or lower the signal
Sequence of Paired box protein Pax-6 (Homo sapiens) (P26367 whole entry, looked up): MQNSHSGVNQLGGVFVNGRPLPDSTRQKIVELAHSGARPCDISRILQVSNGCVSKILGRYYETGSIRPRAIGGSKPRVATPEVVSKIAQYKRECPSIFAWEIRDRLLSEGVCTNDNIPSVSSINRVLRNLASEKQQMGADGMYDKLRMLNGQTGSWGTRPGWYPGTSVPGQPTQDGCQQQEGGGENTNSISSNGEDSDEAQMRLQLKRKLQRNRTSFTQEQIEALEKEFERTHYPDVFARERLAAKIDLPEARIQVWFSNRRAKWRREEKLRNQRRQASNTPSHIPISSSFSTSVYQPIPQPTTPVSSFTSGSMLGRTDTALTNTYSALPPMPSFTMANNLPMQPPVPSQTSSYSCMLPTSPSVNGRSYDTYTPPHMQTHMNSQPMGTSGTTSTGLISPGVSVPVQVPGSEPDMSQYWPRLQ
How it was run: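 Values derive from bidirectional curve fitting of reporter mRNA signal relative to DMSO. HepG2 cells bearing transfected cis-regulated MRTUs were exposed for 24 h; transcripts were read by RT-PCR and capillary electrophoresis.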

[12] = ATG_PXRE_CIS: Attagene CIS-FACTORIAL HepG2 Assay for human Pregnane X Receptor Element (PXRE) (AID 2282957); details: HepG2 Attagene CIS-FACTORIAL PXRE reporter, mRNA; actives raise or lower the signal
How it was run: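 Fluorescent capillary electrophoresis of amplified reporter cDNA gave the signal, collected 24 h after dosing HepG2 cells that held transfected cis-element reporter constructs.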

[13] = ATG_PPRE_CIS: Attagene CIS-FACTORIAL HepG2 Assay for human Peroxisome Proliferator-activated Response Element (PPRE) (AID 2282958); details: HepG2 PPRE cis-element reporter, Attagene transcription factor profiling; actives raise or lower the signal
How it was run: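 PPRE activity in HepG2: transient cis-reporter transfection, 24 h compound incubation, reporter mRNA by RT-PCR and CE fluorescence; gain/loss fitted against DMSO.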

[14] = ATG_RORE_CIS: Attagene CIS-FACTORIAL HepG2 Assay for human RAR-related Orphan Receptor Element (RORE) (AID 2282959); details: HepG2 Attagene cis-factorial RORE reporter, mRNA; actives raise or lower the signal
How it was run: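 A 24-hour exposure of transfected HepG2 hepatoma cells precedes RNA isolation and reporter RT-PCR. Labeled products are digested with HpaI and resolved by capillary electrophoresis, with gain or loss of signal scored relative to DMSO.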

[15] = ATG_Sox_CIS: Attagene CIS-FACTORIAL HepG2 Assay for human SRY-box transcription factor (SOX) (AID 2282960); details: HepG2 Attagene cis-factorial SOX reporter, mRNA; actives raise or lower the signal
How it was run: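 HepG2, cis reporter units, 24 h exposure. Reporter mRNA: RT-PCR → FAM labelling → HpaI → CE fluorescence. Bidirectional fit vs DMSO.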

[16] = target: Transcription factor Sp1 (Homo sapiens) (UniProt P08047); test: ATG_Sp1_CIS: Attagene CIS-FACTORIAL HepG2 Assay for human Specificity Protein 1 (Sp1) (AID 2282961); details: HepG2 Sp1 cis-reporter transcription, actives raise or lower the signal
Sequence of Transcription factor Sp1 (Homo sapiens) (P08047 whole entry, looked up, the tested form may be a part): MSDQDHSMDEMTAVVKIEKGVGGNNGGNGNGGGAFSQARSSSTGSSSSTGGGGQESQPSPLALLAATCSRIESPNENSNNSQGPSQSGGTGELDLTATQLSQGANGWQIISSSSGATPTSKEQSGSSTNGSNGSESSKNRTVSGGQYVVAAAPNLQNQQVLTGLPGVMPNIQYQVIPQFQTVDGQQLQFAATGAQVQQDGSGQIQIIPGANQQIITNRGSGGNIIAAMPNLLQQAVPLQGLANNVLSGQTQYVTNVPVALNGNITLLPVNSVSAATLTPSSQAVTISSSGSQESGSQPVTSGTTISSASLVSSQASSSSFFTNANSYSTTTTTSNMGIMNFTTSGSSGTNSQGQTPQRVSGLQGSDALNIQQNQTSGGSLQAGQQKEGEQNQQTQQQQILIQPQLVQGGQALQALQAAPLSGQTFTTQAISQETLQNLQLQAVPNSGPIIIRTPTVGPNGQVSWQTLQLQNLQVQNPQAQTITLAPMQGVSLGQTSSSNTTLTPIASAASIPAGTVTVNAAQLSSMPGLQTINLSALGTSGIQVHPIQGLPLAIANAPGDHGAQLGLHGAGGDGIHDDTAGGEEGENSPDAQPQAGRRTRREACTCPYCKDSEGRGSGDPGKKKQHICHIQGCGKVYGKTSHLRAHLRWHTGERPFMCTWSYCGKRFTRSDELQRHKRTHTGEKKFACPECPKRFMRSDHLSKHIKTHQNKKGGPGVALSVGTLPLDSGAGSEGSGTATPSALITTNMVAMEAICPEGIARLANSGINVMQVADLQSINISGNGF
How it was run: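 Liver-derived HepG2 cells, cis-element reporter library, 24 h treatment; RNA isolated, cDNA amplified with reporter-specific primers, FAM-labeled fragments sized on capillary analyzer. DMSO baseline, bidirectional curve fit.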

[17] = ATG_SREBP_CIS: Attagene CIS-FACTORIAL HepG2 Assay for human Sterol Regulatory Element Binding (SREBP) (AID 2282962); details: HepG2 Attagene cis-factorial SREBP reporter, mRNA; actives raise or lower the signal
How it was run: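 Values derive from bidirectional curve fitting with DMSO as baseline. The underlying measurement is reporter mRNA from cis-element-regulated units in transiently transfected HepG2, quantified by RT-PCR and capillary electrophoresis after 24 h exposure.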

[18] = target: Signal transducer and activator of transcription 3 (Homo sapiens) (UniProt P40763); test: ATG_STAT3_CIS: Attagene CIS-FACTORIAL HepG2 Assay for human Signal Transducer and Activator of Transcription 3 (STAT3) (AID 2282963); details: HepG2, Attagene cis-factorial STAT3 reporter transcription; actives raise or lower the signal
Sequence of Signal transducer and activator of transcription 3 (Homo sapiens) (P40763 whole entry, looked up): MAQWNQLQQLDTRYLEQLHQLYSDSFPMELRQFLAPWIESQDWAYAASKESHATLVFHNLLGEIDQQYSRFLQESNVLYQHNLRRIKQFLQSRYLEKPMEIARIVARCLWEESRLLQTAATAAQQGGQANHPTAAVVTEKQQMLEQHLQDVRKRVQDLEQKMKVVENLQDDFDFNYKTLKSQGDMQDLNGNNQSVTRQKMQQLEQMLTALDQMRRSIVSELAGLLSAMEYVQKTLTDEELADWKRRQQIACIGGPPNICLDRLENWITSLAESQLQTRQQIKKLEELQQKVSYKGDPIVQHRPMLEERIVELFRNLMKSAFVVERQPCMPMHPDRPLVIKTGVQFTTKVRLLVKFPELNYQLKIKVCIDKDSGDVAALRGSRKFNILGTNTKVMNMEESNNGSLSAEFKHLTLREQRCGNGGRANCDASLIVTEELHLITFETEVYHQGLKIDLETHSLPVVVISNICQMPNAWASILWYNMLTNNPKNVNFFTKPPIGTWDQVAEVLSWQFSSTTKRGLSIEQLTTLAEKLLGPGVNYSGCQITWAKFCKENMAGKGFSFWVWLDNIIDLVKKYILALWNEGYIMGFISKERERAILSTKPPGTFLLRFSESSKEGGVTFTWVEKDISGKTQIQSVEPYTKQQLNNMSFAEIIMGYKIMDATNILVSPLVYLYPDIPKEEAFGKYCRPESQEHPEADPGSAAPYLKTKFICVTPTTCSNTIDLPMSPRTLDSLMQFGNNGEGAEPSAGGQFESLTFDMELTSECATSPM
How it was run: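 Readout is reporter transcript quantified by RT-PCR and capillary electrophoresis, with 6-FAM primer extension and HpaI digestion. Total RNA is taken 24 h after dosing transiently transfected HepG2 carrying cis-regulated reporter units. Bidirectional fit against DMSO.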

[19] = ATG_TA_CIS: Attagene CIS-FACTORIAL HepG2 Assay for human TA Basal Promoter (AID 2282964); details: HepG2 Attagene CIS-factorial TA basal promoter reporter; actives raise or lower the signal
How it was run: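 HepG2 cells transiently transfected with multiple reporter units under cis promoter elements, reporting endogenous transcription factor activity; this endpoint tracks the TA basal promoter as background control. Reporter mRNA after 24 h dosing measured by RT-PCR/capillary electrophoresis; bidirectional fits versus DMSO.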

[20] = target: Bile acid receptor (Homo sapiens) (UniProt Q96RI1); test: ATG_IR1_CIS: Attagene CIS-FACTORIAL HepG2 Assay for human Nuclear Receptor Subfamily 1 Group H Member 4 (NR1H4), IR1 submotif (AID 2282946); details: IR1 reporter transcription, actives raise or lower the signal
Sequence of Bile acid receptor (Homo sapiens) (Q96RI1 whole entry, looked up): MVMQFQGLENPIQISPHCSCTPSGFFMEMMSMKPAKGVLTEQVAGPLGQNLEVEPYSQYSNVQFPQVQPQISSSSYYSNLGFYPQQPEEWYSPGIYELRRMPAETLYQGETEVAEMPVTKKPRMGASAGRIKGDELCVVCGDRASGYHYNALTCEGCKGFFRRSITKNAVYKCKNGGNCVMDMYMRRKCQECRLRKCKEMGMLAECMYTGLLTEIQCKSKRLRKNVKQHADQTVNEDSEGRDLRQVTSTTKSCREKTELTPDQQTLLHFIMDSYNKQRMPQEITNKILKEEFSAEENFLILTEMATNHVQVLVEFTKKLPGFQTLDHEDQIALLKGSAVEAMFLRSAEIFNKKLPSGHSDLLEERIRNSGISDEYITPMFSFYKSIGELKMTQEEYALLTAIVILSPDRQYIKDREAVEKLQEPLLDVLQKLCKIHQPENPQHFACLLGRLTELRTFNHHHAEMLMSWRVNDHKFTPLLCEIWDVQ
How it was run: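 HepG2 cells transiently transfected with multiplexed cis-element reporter units read endogenous transcription factor activity. After 24 h compound exposure, reporter mRNA was quantified by RT-PCR, fluorescent labelling, HpaI digestion and capillary electrophoresis; bidirectional fitting versus DMSO baseline.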

Measured: AC50

Cc1ccc(C(C)C)c(O)c1
active: [12] 34.5 µM
not listed: [20]
inactive: all other assays above

COc1cc(C=O)ccc1O
not listed: [2] | [8]
inactive: all other assays above

COCCOC[C@H](CC1(C(=O)NC2CCC(C(=O)O)CC2)CCCC1)C(=O)Oc1ccc2c(c1)CCC2 (stereo not given in full)
active: [12] 20.2 µM
not listed: [15] | [20]
inactive: all other assays above

COc1ccc(S(=O)(=O)N2C(=O)[C@@](c3ccccc3OC)(N3C[C@H](O)C[C@H]3C(=O)N(C)C)c3cc(Cl)ccc32)c(OC)c1
active: [1] 125 µM | [2] 147 µM | [3] 49.9 µM | [4] 133 µM | [6] 25.2 µM | [8] 149 µM | [9] 45.5 µM | [10] 17.1 µM | [11] 64.1 µM | [12] 0.0584 µM | [13] 76.8 µM | [14] 28.5 µM | [15] 122 µM | [19] 46.6 µM
inactive: [5] | [7] | [16] | [17] | [18]

CC(=O)OCCOCCOCCOC(C)=O
active: [6] 39.4 µM
not listed: [2] | [15]
inactive: all other assays above

COc1cccc2c1C(=O)c1c(O)c3c(c(O)c1C2=O)C[C@@](O)(C(=O)CO)C[C@@H]3O[C@H]1C[C@H](N)[C@H](O)[C@H](C)O1
active: [1] 1.25 µM | [2] 0.942 µM | [3] 1.63 µM | [6] 1.23 µM | [9] 1.66 µM | [17] 0.909 µM
not listed: [20]
inactive: all other assays above

C1CCC(SSC2CCCCC2)CC1
active: [16] 158 µM | [17] 100 µM
not listed: [20]
inactive: all other assays above

Reference: PubChem BioAssay (EPA / NIEHS)
